The full list was thinned out, with hits kept by preference.
Tgondii IFNg: T. gondii growth inhibition under IFN-gamma; Toxoplasma gondii growth in IFN-gamma-treated host cells; hits give low values; activity change, negative = inhibition, % (concentration not given with the values); hit rate 3.8% among 69,000; AID 1259416; in the data active = activity change below about -70%, passing the limit was not always enough;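 note: host cells are HeLa cells infected with Toxoplasma gondii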
Active calls of the source: *; i = inactive; ! = repeats disagree.

SMILES	Tgondii IFNg
COc1cccc(-c2nc3c(s2)CN(C(=O)Nc2ccc(OC)cc2OC)CC3)c1	35.1
CCN1CCC2(CC1)OC(=O)C(C)=C2C(=O)Nc1ccc2c(c1)OCCO2	80.0
CCC(C(=O)NCc1ccccn1)n1c2ccccc2c2cnn(C)c(=O)c21 (centres undefined)	10.8
c1cc2cc(CN3CCC4(CCOCC4)CC3)ccc2[nH]1	-2.7
CCOc1cccc(C2c3[nH]c4ccccc4c3CCN2C(=O)C2CCC2)c1 (centres undefined)	482.8
Cc1oc(-c2ccc(OC(C)C)cc2)nc1Cn1c(=O)c2cccnc2n(-c2ccccc2)c1=O	34.3
O=S(=O)(Cc1ccccc1)N1CCC2(CCN(Cc3ccc(Cl)cc3)C2)C1 (centres undefined)	-4.9
O=C(Cn1ncc2c(N3CCCC3)ncnc21)NCc1ccncc1	-35.2
COc1ccc(-c2nc(C)c(CCNC(=O)c3ccc(F)c(F)c3)s2)cc1OC	i
CC(C)c1nccc(CN(Cc2ccco2)C(C)C(C)C)n1 (centres undefined)	5.0
CN1CCC(Cc2noc(-c3ccccc3N3CCOCC3)n2)CC1	2.2
O=C1c2ccccc2OC(c2ccccc2)C12N=NCC2c1ccc(Cl)cc1Cl (centres undefined)	32.2
Cc1cccc(CN2CCO[C@H]3CN(S(=O)(=O)c4ccc(C#N)cc4)C[C@@H]32)n1	10.1
Cc1cnccc1NCCNC(=O)C1CCOC1 (centres undefined)	-1.6
CS(=O)(=O)c1cccnc1C1CCN(C(=O)Cc2csc(-c3ccccn3)n2)CC1	-29.6
c1ccc(COCCN2CCC3(CCOCC3)CC2)cc1	-20.0
Cc1ccc(CNC(=O)c2nc(Nc3ccc(F)cc3)c3ccccc3n2)cc1	-32.1
C=CCn1c(=O)c(-c2nc(-c3cccc(Cl)c3)no2)c(O)c2ccccc21	6.5
COCCn1c(-c2ccc(OC)cc2)cnc1SCC(=O)Nc1ccc(C)c(Cl)c1	-90.1*
Cc1ccc(CC(=O)Nc2ccc(-c3nc(Cn4nc(C)c(C)c4C)c(C)o3)cc2)cc1	108.9
COC(=O)[C@@H]1C[C@@H](NC(=O)c2cn[nH]c2-c2cccc(OC)c2)CN1C	7.5
Cc1ccc2cc(CNc3cc(Cl)ccc3Cl)c(Cl)nc2c1	52.1
Cc1ccccc1-c1nc(CN2CCN(C(=O)NC3CCCCC3)CC2)c(C)o1	0.7
C[C@@H]1CN([C@@H](C)CO)S(=O)(=O)c2ccc(C#Cc3ccccc3F)cc2O[C@H]1CN(C)C(=O)Cc1cccnc1	-90.3*
COc1ccc2nc(Cl)c(CN(Cc3cccc(C)c3)C(=O)c3ccccc3)cc2c1	-23.7
SMILES	Tgondii IFNg
CC(C)[C@H](N)C(=O)OCCOCn1cnc2c(=O)[nH]c(N)nc21	2.5
CCc1nc(C)c(C(=O)N(C)Cc2ccc3nsnc3c2)o1	-3.0
Cc1nc2ccc(C(=O)NC(c3ccncc3)c3ccccc3C)cc2s1 (centres undefined)	14.6
CCCC(=O)N1CCc2c([nH]c3ccccc23)C1c1cccc(OCC)c1 (centres undefined)	496.6
CCCc1ccc(S(=O)(=O)N2CCc3nc(-c4cccc(OC)c4)sc3C2)cc1	2.4
Cc1ccc(NC(=O)CC(=O)N2CCN(Cc3ccc4c(c3)OCO4)C(=O)C2)cc1	-52.3
C[C@H](O[C@H]1OCCN(Cc2n[nH]c(=O)[nH]2)[C@H]1c1ccc(F)cc1)c1cc(C(F)(F)F)cc(C(F)(F)F)c1	-72.2*
Cn1nc(C#N)c2c1CN(S(C)(=O)=O)CCC2	-34.3
O=C(Cc1c[nH]c2ccccc12)N1CCC(O)(C(=O)O)CC1	3.5
O=C(Nc1cccc(C(=O)N2CCOCC2)c1)c1cc2ccccc2c(=O)s1	-4.5
CC[C@@H](Cn1ncc2ccccc2c1=O)NC(=O)CC1c2ccccc2Oc2ccccc21	-28.9
O=C(c1ccccc1)N1CC[C@@H]2Oc3ccccc3S(=O)(=O)N(CC3CC3)[C@@H]2CC1	-23.7
COc1ccc(CC(=O)Nc2ccc(-c3nc(Cn4cc(C)cn4)c(C)o3)cc2)cc1	-51.4
C=CC(=O)Nc1cc2c(Nc3ccc(F)c(Cl)c3)ncnc2cc1C#CC(C)(C)N1CCN(C)CC1	-71.8*
Cc1nn(CC(=O)NCCCN2CCOCC2)c(=O)c2nc(-c3ccccc3)sc12	-10.9
CS(=O)(=O)c1cn[nH]c1C1CCCNC1 (centres undefined)	20.4
Cc1nn2c(C)c(C(=O)N3CCOCC3)nnc2c1-c1ccc(F)cc1	21.5
COc1cc2nccc(Oc3ccc(NC(=O)Nc4cc(C)on4)c(Cl)c3)c2cc1OC	-81.3*
COc1cccc(-c2nc3c(s2)CN(S(=O)(=O)c2ccc(F)c(Cl)c2)CC3)c1	-37.4
O=c1[nH]cnc2c1sc1nc(-c3ccccc3)cc(-c3ccccc3)c12	-8.8
O=C(CN1C(=O)c2ccccc2C1=O)OC(C(=O)NC1CCCC1)c1ccccc1 (centres undefined)	-6.6
COc1ccc2[nH]cc(CCNc3ccc(S(=O)(=O)C(C)C)nn3)c2c1	-112.6*
CN(C)C(CNC(=O)c1ccc(-n2cnnc2)cc1)c1cccc(Cl)c1 (centres undefined)	-13.0
CC(C)C(=O)c1ccc2nnc3ncn(C4CCCC4)c3c2c1	-15.9
O=C(CCC1N=C2c3ccccc3N=C(SCc3cc(=O)n4ccccc4n3)N2C1=O)NCc1ccco1 (centres undefined)	3.0
SMILES	Tgondii IFNg
CCOc1ccc(C(=O)NCCc2csc(-c3cccc(F)c3)n2)cc1OCC	54.0
CCc1ccc(CNC(=O)Cn2ncc3c(N4CCN(c5ccccn5)CC4)ncnc32)cc1	30.8
CCCc1cc(=O)[nH]c(SCC(=O)N2CCN(c3ccccc3OC)CC2)n1	27.4
Cc1nnsc1C(=O)Nc1cccc(N)c1	1.6
CC(C)(C(=O)N1CCC(Nc2nc3c(c(=O)[nH]2)CCCC3)CC1)c1ccc(Cl)cc1	-101.4*
Cc1cc(C(=O)c2ccc(C(C)(C)C)cc2)c(N)s1	19.0
Cc1ccc(C(=O)N2CCCn3nnc(Cn4ccnc4)c3C2)cc1C	3.2
CC(=O)N1CCOCC2(CN(CC3CC3)CCO2)C1 (centres undefined)	-12.2
COCc1nnc(C(=O)N2CCC(N3CCCCC3)CC2)o1	-2.1
Cc1nc2cc(-c3ccccc3)sc2c(=O)n1N	-107.1*
CSc1cccc(NC(=O)c2nnn(Cc3nc(-c4ccc(Cl)cc4)oc3C)c2C)c1	-29.0
CCn1c(C2CCN(C(=O)CCn3nnc4ccccc43)CC2)nn(C)c1=O	-1.1
Cn1c2c(c(=O)n1C)CN(S(=O)(=O)c1ccccc1)CCC2	-75.3*
Cc1ccc(CN(CCCN2CCOCC2)Cc2cncc3c(Cl)[nH]nc23)o1	8.2
CN(CC(=O)c1ccc(O)cc1)C(=O)C1=NNC(=O)CC1	-0.6
COc1cccc(-n2c(SCC(=O)O)nnc2C2CCOCC2)c1	-4.8
COc1ccc(CCC(=O)NCCc2sc(-c3ccc(OC)c(OC)c3)nc2C)cc1	i
Nc1nc(Cl)nc2c1ncn2[C@@H]1O[C@H](CO)[C@@H](O)[C@@H]1F	-73.9*
O=C(O)CSCC(=O)Nc1ccccc1Oc1ccccc1	29.7
CN(C)c1nc(-c2ccccc2)nc(Nc2ccc(Cl)cc2Cl)c1C#N	98.6
OCC1(Cc2ccccc2F)CCCN(c2ccc3ccccc3n2)C1 (centres undefined)	-30.6
Cc1ccccc1C1(O)CCN(C(=O)COc2cccnc2)C1 (centres undefined)	51.5
COc1cccc2c1OCC(C(=O)NCCc1nnc3n1CCNCC3)C2 (centres undefined)	-59.1
O=C(CCC1CCCO1)Nc1ncc(Cc2cccc(C(F)(F)F)c2)s1 (centres undefined)	-99.3*
CC(C)(C)c1ccc(-c2noc(CCOc3ccc(F)cc3)n2)cc1	33.6
SMILES	Tgondii IFNg
O=c1cc(O)c2c(=O)n(-c3ccccc3)c(-c3ccccc3)cc2o1	-99.6*
O=C(Nc1cccc(C(F)(F)F)c1)Nc1csc(Cc2ccsc2)n1	-93.3*
Cc1n[nH]c(C)c1CC(=O)N1CCC2(CC1)CN(C)CCN2C	8.3
CN(C)c1ccc(C(=O)NCCCCCCC(=O)NO)cc1	-88.4*!
O=C(NCCc1csc(-c2ccc(F)cc2)n1)C12CC3CC(CC(C3)C1)C2	-10.6
COc1cc2ncnc(Sc3ccc(Cl)cc3)c2cc1OC	6.0

Assay outcomes (PubChem BioAssay)
